{"source": "paper PMC13541613", "about": "“GHT-SELEX demonstrates unexpectedly high intrinsic sequence specificity and complex DNA binding of many human transcription factors”", "data": [{"molecular_target": "ZNF721 DBD2 (Homo sapiens, UniProt Q8TF20-2 395-923)", "sequence (Q8TF20 383-911)": "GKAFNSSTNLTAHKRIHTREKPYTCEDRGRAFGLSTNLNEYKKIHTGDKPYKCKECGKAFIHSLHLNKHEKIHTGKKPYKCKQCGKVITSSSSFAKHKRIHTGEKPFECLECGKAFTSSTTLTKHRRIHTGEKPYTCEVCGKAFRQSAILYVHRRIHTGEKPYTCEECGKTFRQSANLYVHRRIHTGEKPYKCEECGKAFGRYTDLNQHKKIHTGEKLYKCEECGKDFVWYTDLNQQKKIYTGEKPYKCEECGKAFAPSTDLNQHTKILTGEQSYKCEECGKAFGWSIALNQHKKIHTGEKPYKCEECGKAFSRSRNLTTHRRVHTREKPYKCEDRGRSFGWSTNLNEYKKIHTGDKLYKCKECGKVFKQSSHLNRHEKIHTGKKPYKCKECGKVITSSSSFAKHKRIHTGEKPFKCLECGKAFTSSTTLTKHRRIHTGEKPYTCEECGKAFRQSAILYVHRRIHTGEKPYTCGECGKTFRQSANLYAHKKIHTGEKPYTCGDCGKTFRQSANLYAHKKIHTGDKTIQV", "test": "HT-SELEX; 20 mM HEPES pH 7, 140 mM KCl, 5 mM NaCl, 1 mM K2HPO4, 2 mM MgSO4, 100 uM EGTA, ZnSO4, 0.1% Tween20; room temperature, 1 h; high values mean tight binding", "settings": "protein: ivt; tags: eGFP (N-terminal); dsDNA, one strand shown", "procedure,_shortened": "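A tagged transcription factor, either full-length or its DNA-binding-domain fragment, was made in HEK293 lysate or cell-free extract, immobilised on beads and incubated with a randomized 40-base DNA library for 1 h at room temperature in HEPES/KCl low-stringency buffer containing Tween20. Washed beads were heat-eluted, and the bound DNA was PCR-amplified over successive cycles and Illumina-sequenced at ~3 million 60 bp reads per sample. The binding signal is the relative k-mer count in selected reads, where a higher value means tighter binding.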", "units": {"binding signal": "relative 10-mer count"}, "values": [{"sequence": "CACCACCCTC", "binding signal": 0.00419}, {"sequence": "AGAAAAAAGC", "binding signal": 0.0556}, {"sequence": "ACCCACCCCG", "binding signal": 0.00264}, {"sequence": "CCCACGACCC", "binding signal": 0.0018}, {"sequence": "CAACAAAACA", "binding signal": 0.116}, {"sequence": "CCCACCCACA", "binding signal": 0.00959}, {"sequence": "CCACCACCCC", "binding signal": 0.00419}, {"sequence": "CCCACCCCTC", "binding signal": 0.00527}, {"sequence": "AAAAAAGCGC", "binding signal": 0.015}, {"sequence": "AAAAAAAGAA", "binding signal": 0.0321}, {"sequence": "CGCCCCACCC", "binding signal": 0.00312}, {"sequence": "GCAGCATACC", "binding signal": 0.158}, {"sequence": "CCCCCCCCGC", "binding signal": 0.0024}, {"sequence": "CACCCCCCGC", "binding signal": 0.00635}, {"sequence": "TGTGTATGAA", "binding signal": 0.00228}, {"sequence": "CCCGACCCCC", "binding signal": 0.00144}, {"sequence": "CCCCCTCGCC", "binding signal": 0.00288}, {"sequence": "CCCCACCCGC", "binding signal": 0.003}, {"sequence": "CTCCCCCGCC", "binding signal": 0.00216}, {"sequence": "CCCGCCCCCA", "binding signal": 0.00132}, {"sequence": "CGCCCGCCCC", "binding signal": 0.00144}, {"sequence": "CACCCACCCG", "binding signal": 0.00264}, {"sequence": "GGTGGTGGGA", "binding signal": 0.00455}, {"sequence": "AGCATACCCC", "binding signal": 0.146}, {"sequence": "CCCCCCACCG", "binding signal": 0.0036}, {"sequence": "AAAAAAAAGC", "binding signal": 0.125}, {"sequence": "CCCACCAACC", "binding signal": 0.00563}, {"sequence": "CCACCCCAAC", "binding signal": 0.00659}, {"sequence": "CCCTACCCCA", "binding signal": 0.00395}, {"sequence": "CCCACCTCCC", "binding signal": 0.00551}, {"sequence": "CCCACCCACC", "binding signal": 0.00899}, {"sequence": "GCCACCCCAC", "binding signal": 0.00491}, {"sequence": "CAGCGTACCC", "binding signal": 0.41}, {"sequence": "CCCACCCAAC", "binding signal": 0.0113}, {"sequence": "CGCCCCCCTC", "binding signal": 0.00204}, {"sequence": "CCTCCCCGCC", "binding signal": 0.00923}, {"sequence": "AAGCTATCCC", "binding signal": 0.0012}, {"sequence": "CACCGCCACC", "binding signal": 0.00384}, {"sequence": "ACCCCTCCAC", "binding signal": 0.00419}, {"sequence": "AGGGTTTCCA", "binding signal": 0.201}]}]}
